This is a sample that favours compounds with a hit; in the whole collection about 19% have one here.
HT1080 IDH1KD tx: HT-1080 IDH1 knockdown cell toxicity (counter line); HT-1080 IDH1 knockdown viability, ATP luminescence, 48 h; Potency, µM (doses to about 46.1 µM), for inactives: top-dose activity, negative = toxicity, usual class: cytotoxic; hit rate 2% among 360,000; AID 686971;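 further: potency means the concentration at half of the fitted maximal effect; 0% = DMSO wells and -100% = cell-free medium wells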
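Knockdown cells (IDH1KD HT-1080) received compounds 2 h after plating at 750 cells/well and were kept 48 h at 37 °C in 5% FBS RPMI. A CellTiter-Glo luminescence read gave % activity for curve fitting.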
DT40 TDP1 CPT: DT40-hTDP1 cell growth loss with CPT; chicken DT40 Tdp1-/-;hTDP1 cells + 20 nM CPT, ATP luminescence, 48 h; Potency, µM (top dose mostly 46.2 µM), without a hit: at the highest dose activity change, negative = growth inhibition, most hits filed as inhibitors; hit rate 12% among 420,000; AID 686979; further: potency means the concentration at half of the fitted maximal effect; nearly all actives have a fitted effect of over 55% in size
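Cell growth measured by CellTiter-Glo luminescence after a minimum 48 h, 37 C compound exposure with 20 nM CPT in Tdp1-knockout DT40 cells stably expressing hTDP1, seeded 400/well; qHTS titration format.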
HT1080-NT tox: kills 2HG-producing HT-1080-NT fibrosarcoma cells. Potency, µM (highest dose often 46.1 µM), for inactives: at the highest dose activity, negative = less viability, hits mostly cytotoxic. HT-1080-NT fibrosarcoma viability, CellTiter-Glo ATP luminescence, 48 h. AID 686970. hit rate 1.6% among 360,000;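 further: NT is the 2HG producing partner of a matched IDH1 knockdown line; potency means the concentration at half of the fitted maximal effect; 0% = DMSO-treated cells and -100% = media-only wells without cells; nearly all actives have a fitted effect of over 55% in size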
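HT-1080-NT; 750 cells/well; 5% FBS RPMI; 48 h compound, 37 degrees C; CellTiter-Glo luminescence; curve fitting and curve-class assignment.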
IL1B secr inh: blocks inflammasome-driven IL-1 beta release | THP-1 LPS/ATP IL-1B secretion, AlphaLISA, 16 h; stronger effect = lower value | activity change, % at 57.5 µM | AID 743279 | hit rate 4.7% among 360,000; in the data active means activity change below about -50%; inconclusive means mostly about -30% to -49%
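Secreted IL-1B measured by AlphaLISA bead assay after 16 h compound exposure of THP-1 cells; compounds (final up to 57.5 uM) added 1 h before LPS (250 ng/mL) and ATP (1.25 mM) stimulation; lower signal means less secretion.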
TDP1 cell noCPT: qHTS for Inhibitors of human tyrosyl-DNA phosphodiesterase 1 (TDP1): qHTS in cells in absence of CPT; hit rate 15% among 420,000; Potency, µM (highest dose often 46.2 µM), without a hit: at the top dose activity change, negative = growth inhibition, most hits filed as inhibitors; DT40 Tdp1-/- hTDP1 cells, no CPT, ATP luminescence, 48 h; further: potency means the concentration at half of the fitted maximal effect; nearly all actives have a fitted effect of over 55% in size
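Chicken DT40 Tdp1-/- cells complemented with human TDP1, screened without camptothecin (DMSO vehicle only), 400 cells/well. Compounds pin-transferred, cells incubated at 37 °C for at least 48 hr. Growth read as ATP-dependent luminescence (CellTiter-Glo, 30 min at RT).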
ELG1 DNA repair: inhibitors of ELG1-dependent DNA repair in HEK293T cells; HEK293T ELG1-luciferase reporter, luminescence, 16 h; DNA damage induced by 5-fluorouridine; Potency, µM (doses to about 46.1 µM), for the others: at the highest dose activity change, negative = inhibition, most hits filed as inhibitors; hit rate 2.3% among 330,000; AID 504467; further: potency means the concentration at half of the fitted maximal effect; nearly all actives have a fitted effect of over 55% in size
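5-Fluorouridine DNA damage + compound/DMSO, 2,000 cells/well, 16 h, 37 °C/5% CO2. ONE-Glo, 30 min RT, luminescence. Readout = decrease in reporter signal.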
* hit, by the source's call; u = inconclusive; x = no result given. Unless noted, the call rests on the fitted dose curve; in most records, active means well fitted curve in the direction sought with a large enough effect; inconclusive means small, poorly fitted or top-dose-only effect, or another doubt; inactive means no such curve, though single readings can be large; an effect the other way counts as inactive or inconclusive. Unless noted, on the % scale 0 is the no-effect control and ±100 the full control effect.

SMILES	HT1080 IDH1KD tx	DT40 TDP1 CPT	HT1080-NT tox	IL1B secr inh	TDP1 cell noCPT	ELG1 DNA repair
CCN1C(=O)[C@H]2[C@@H](c3ccc(-c4cccc(Cl)c4)cc3)N[C@@](CC(C)C)(C(=O)OC)[C@H]2C1=O	10%	18µM*	8%	-27	12µM*	14%
CCC1=NN(C(=O)Cc2ccc(OC)c(OC)c2)C(O)(C(F)(F)F)C1 (centres undefined)	14%	-5%	7%	-7	-26%	-2%
O=C(Nc1ccc2oc(-c3cccc(Cl)c3Cl)nc2c1)c1cccc(Br)c1	x	13µM*	x	x	u	x
CCN1CCN(c2nc(-c3ccccc3Cl)nc3ccccc23)CC1	0%	-20%	-4%	-14	u	u
Cc1ccc(S(=O)(=O)N(CCCO)CC(O)CON=C2c3ccccc3-c3ccccc32)cc1 (centres undefined)	-22%	u	-11%	u	16µM*	u
CCn1cc(CCC(=O)NCc2cccc(OC)c2OC)c2ccccc21	3%	18µM*	6%	-14	16µM*	-26%
CCSc1nnc(CNC(=O)C23CC4CC(CC(C4)C2)C3)n1C1CCCCC1	2%	23µM*	16%	7	26µM*	1%
O=C(NCCCN1CCN(c2ccc(F)cc2)CC1)C1CCCN(c2ncnc3c2nc2n3CCCCC2)C1 (centres undefined)	-6%	u	-7%	u	8.2µM*	u
COc1ccc(-c2cc(C(=O)N3CCN(c4ccccc4)CC3)c3ccccc3n2)cc1OC	-16%	u	-14%	-20	16µM*	16µM*
COc1ccc(NC(=O)C2c3ccccc3OCC(=O)N2C2CC2)cc1 (centres undefined)	7%	-3%	19%	11	-21%	x
O=C(c1ccccc1F)N(Cc1ccc(F)cc1)C1CCS(=O)(=O)C1 (centres undefined)	14%	-2%	20%	-4	-2%	1%
Fc1ccc(/C=C/c2ccc3ccccc3n2)cc1	x	2.8µM*	x	x	2.8µM*	x
CC(C)c1nc(SCC(=O)N2CCCc3ccccc32)c2c(=O)n(C)c(=O)n(C)c2n1	4%	7.3µM*	u	31	6.5µM*	u
O=C1C(c2ccc(F)cc2)N(CCc2ccccc2)C(=O)CN1C1CCCCCC1 (centres undefined)	x	u	x	x	13µM*	x
Nc1ccc(C(=O)CC(=O)Nc2ccc(Cl)cc2)cc1	-9%	-1%	-30%	-30	-8%	7%
Cc1ccc2nc(COC(=O)c3cccnc3Cl)cc(=O)n2c1	-1%	2%	12%	-7	-5%	x
COc1ccccc1N(CC(O)CN1CCOCC1)S(=O)(=O)c1ccccc1 (centres undefined)	4%	5%	6%	18	1%	-1%
O=C(Cc1cccs1)NCc1cccc(Br)c1	0%	-12%	-3%	-4	10%	u
N#Cc1cccc(-c2cc(NCc3cccnc3)ncn2)c1	x	-4%	x	x	-15%	x
COc1cc(Cl)c(CNC[C@H]2O[C@@H](n3cnc(C(N)=O)n3)[C@H](O)[C@@H]2O)c(Cl)c1O	5%	6%	4%	0	5%	x
O=C1NC(Cc2ccccc2)c2nc3cc(Cl)ccc3c(=O)n2-c2ccccc21 (centres undefined)	x	x	x	x	x	2%
Cc1cccc(C(=O)Nc2ccc3oc(-c4ccncc4)nc3c2)c1	x	21µM*	x	x	12µM*	x
Cc1ccc(C)c(N2CCN(C(=O)C3CCC3)CC2)c1	8%	-5%	4%	-10	-1%	-14%
COc1ccc(Cc2c(C(C)(C)C)nc3cc(C)c(Br)c(C)n23)c(C)c1	u	-21%	-20%	60	u	x
COc1ccccc1C(=O)Nc1nnc(CCc2ccccc2)s1	6.5µM*	u	7.3µM*	-28	u	-16%
CSc1ncc(Cl)c(C(=O)C(C#N)c2nc3c(C)cc(C)cc3c(=O)[nH]2)n1 (centres undefined)	-18%	u	-27%	1	26µM*	u

Screening data: PubChem, National Center for Advancing Translational Sciences (NCATS)
